{
  "source": "PubChem BioAssay AID743343",
  "about": "(Broad Institute, 2014)",
  "note": "Potency and affinity values are given separately. Unmarked numbers belong to inactive results. No rule for the calls is given here.",
  "data": [
    {"system": "Drosophila melanogaster bursicon receptor LGR2 (rickets)", "assay": "blockers of bursicon-stimulated LGR2 cAMP reporter – cell-based, HEK293, CRE-luciferase reporter, cherry pick, set 2, dose response (AID 743343)", "conditions": "bursicon-induced cAMP antagonist; series mostly up to 35 µM; activity change, negative = inhibition: at the top concentration", "units": {"activity change, negative = inhibition": "%"}, "values": [
      {"smiles": "Cc1ccc2c(c1)C1CN(C)CCC1N2C(=O)c1cn(-c2ccccc2)nc1-c1ccccc1", "note": "(stereo not drawn)", "activity change, negative = inhibition": -34.1},
      {"smiles": "O=C(O)c1nn(Cc2ccc(Cl)cc2Cl)c2ccccc12", "activity change, negative = inhibition": -2.47},
      {"smiles": "O=c1c2ccccc2nc(/C=C/c2ccc([N+](=O)[O-])o2)n1-c1ccc(O)cc1", "activity change, negative = inhibition": 13.4}
    ]}
  ]
}
